For experiment [1], the target named is Lysosomal acid glucosylceramidase (Homo sapiens) (UniProt P04062). In words: Glucocerebrosidase-p2 (AID 348; in the data active = potency below about 10 µM; note: potency is the fitted concentration of half-maximal effect). The note with it: purified GBA, blue fluorogenic substrate, 40 min. The method in brief: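 Normal human glucocerebrosidase (0.2 nM) with blue fluorogenic substrate (80 uM final) in citrate/phosphate pH 5.9 with 10mM sodium taurocholate, 0.01% tween-20; 40 min RT, NaOH/glycine stop; fluorescence Ex 365/Em 440; AC50 from a titration from 0.6 nM upwards.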

The nature of experiment [2]: AP1 Signaling Pathway (AID 357). Note: % is set by controls: 0 for no effect and ±100 for the full control effect. The note with it: ME-180 AP-1-bla reporter, EGF-induced, beta-lactamase ratio, 5 h; at 7.69 µM (top of the series) unless noted. The essentials: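 ME-180 cells with beta-lactamase reporter under AP-1 response element, stimulated with EC50 EGF; compounds tested in titration series, 5 h at 37 °C. CCF4 substrate added 2.5 h at room temperature; 460/530 nm emission ratio gave %activity and AC50.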

For experiment [3], the target named is Cytochrome P450 1A2 (Homo sapiens) (UniProt P05177). In words: p450-cyp1a2 (AID 410; calls by dose curve; note: potency is the fitted concentration of half-maximal effect;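 for activity change, negative = inhibition: -100% = full effect of reference inhibitor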). The following applies: recombinant CYP1A2, luciferin-ME demethylation, luminescence; series mostly up to 57 µM. The method in brief: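 O-Demethylation of luciferin 6' methyl ether by human CYP1A2 is monitored as luciferase luminescence. Substrate sits at Km (100uM); enzyme is 20nM. Values are scaled to 57 uM furafylline as maximal inhibition.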

Experiment [4] in a line: Stat Signaling Pathway (AID 446).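 Note: ME-180 cervical cancer cells given 40 pM IL-6 alongside compound; SIE-controlled beta-lactamase reporter measured as 460/530 nm FRET emission ratio; % is set by controls: 0 for no effect and ±100 for the full control effect.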 The following applies: ME-180 SIE beta-lactamase reporter, IL-6 stimulated, 5 h; at 7.69 µM (top of the series) unless noted. The essentials:
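Normalization used AC90 stimulation (300 pM IL-6) and AC90 inhibition (125 nM pan-JAK inhibitor at 40 pM IL-6). The underlying signal is SIE-driven beta-lactamase in ME-180 cells after 5 h IL-6 exposure with compound.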

Experiment [5] has as its target Glucocorticoid receptor (Homo sapiens) (UniProt P04150). Briefly: GR-EFC Redistribution (AID 451; calls by dose curve; note: potency is the fitted concentration of half-maximal effect). The note with it: CHO-K1 GR-EFC translocation, beta-gal luminescence, 2 h. The method in brief: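 CHO-K1 cells expressing nuclear EA and GR-ED fragments of b-gal; compounds titrated up to 46 uM final, 2 h at 37 C. GR nuclear translocation read as complemented b-gal luminescence after 1 h RT detection.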

Experiment [6] addresses Mitogen-activated protein kinase 10 (Mus musculus) (UniProt Q61831). Briefly: JNK3 AlphaScreen Assay (AID 530).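 Note: kinase came from lysate of stimulated human HepG2 cells; signal reports phosphorylation of biotinylated GST-cJun 1-79 at Ser73 with 10 µM ATP; % is set by controls: 0 for no effect and ±100 for the full control effect.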 The following applies: JNK3 lysate, c-Jun phosphorylation; series mostly up to 57.1 µM. The method in brief: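 Activity was read by AlphaScreen after JNK3-containing HepG2 lysate (cytokine pre-activated) phosphorylated biotinylated GST-cJun with 10 uM ATP at room temperature. Phospho-Ser73 cJun antibody with Protein-A acceptor beads provided detection.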
A general note: Bead proximity is the source of the signal in Alpha formats.

Experiment [7] addresses 3',5'-cyclic-AMP phosphodiesterase 4B (Homo sapiens) (UniProt Q07343). Briefly: qHTS Assay for Inhibitors of PDE-IV (AID 607; active = well fitted activation curve with a large enough effect in the main read-out, with a control signal flat, not every such curve was filed as active; note: % of control where 0% means no effect). The following applies: HEK293 ACTOne CNG channel cells, membrane potential fluorescence; series mostly up to 22.9 µM. The essentials:
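HEK293 ACTOne cells with CNG channel (1000/well), endogenous PDE4; membrane potential dye, compounds up to 22.9 uM final. Fluorescence Ex 535/Em 590; RO 20-1724 (100 uM final) as reference.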
(Quantitative high-throughput screening tests each substance at several concentrations.)

The target of experiment [8] is Cytochrome P450 3A4 (Homo sapiens) (UniProt P08684). In words: qHTS Assay for Activators of Cytochrome P450 3A4 (AID 885; active = well fitted curve in the direction sought with a large enough effect; an effect the other way counts as inactive or inconclusive; note: nearly all actives have a fitted effect of over 65% in size). The following applies: recombinant CYP3A4, Luciferin-PPXE luminescence, 60 min; series mostly up to 57.1 µM. The essentials:
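Human CYP3A4 dealkylates Luciferin-PPXE to luciferin, which luciferase detection converts to light. Substrate was at its KM (25uM), buffer 200mM KPO4, reaction 60 min at RT.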

Experiment [9] in a line: Primary qHTS for small molecule stabilizers of the endoplasmic reticulum resident proteome: Secreted ER Calcium Modulated Protein (SERCaMP) assay (AID 1508630; active = well fitted curve in the direction sought with a large enough effect; an effect the other way counts as inactive or inconclusive; note: % is set by controls: 0 for no effect and ±100 for the full control effect). The following applies: SH-SY5Y GLuc-SERCaMP (Gaussia luciferase released on ER calcium loss) secretion, thapsigargin, luminescence; series mostly up to 38.4 µM. The method in brief: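 The SH-SY5Y reporter protocol was run at 3 concentrations up to 38.3 uM (primary) or 11 concentrations (follow-up): 16 h compound, 100 nM thapsigargin for 4 h, then extracellular luciferase luminescence.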

Experiment [10] addresses Cytochrome P450 3A4 (Homo sapiens) (UniProt P08684). Briefly: qHTS Assay for Inhibitors and Substrates of Cytochrome P450 3A4 (AID 884; active = well fitted curve in the direction sought with a large enough effect; an effect the other way counts as inactive or inconclusive; note: potency is the fitted concentration of half-maximal effect; nearly all actives have a fitted effect of over 50% in size). The note with it: recombinant CYP3A4, Luciferin-PPXE luminescence; series mostly up to 57.1 µM. The essentials:
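Luminescent readout of luciferin produced by CYP3A4 (20 nM) dealkylation of Luciferin-PPXE, 25 uM (its KM). NADPH-driven reaction ran 60 min at RT after 10 min compound preincubation; data scaled to 57 uM ketoconazole as 100% inhibition.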

Experiment [11] deals with Cytochrome P450 2D6 (Homo sapiens) (UniProt P10635). Briefly: qHTS Assay for Inhibitors and Substrates of Cytochrome P450 2D6 (AID 891; active = well fitted curve in the direction sought with a large enough effect; an effect the other way counts as inactive or inconclusive; note: potency is the fitted concentration of half-maximal effect; nearly all actives have a fitted effect of over 60% in size). The note with it: recombinant CYP2D6, luciferin-ME EGE luminescence; series mostly up to 57.1 µM. The essentials: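 Luminescent read-out of luciferin formed by 5 nM human CYP2D6 demethylating 30 uM Luciferin-ME EGE (Km level) over 60 min at room temperature after NADPH regeneration addition. Data normalized to full inhibition by 1.43 uM quinidine.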

The nature of experiment [12]: NFAT Signaling Pathway (AID 444). The following applies: Jurkat NFAT-bla M1, carbachol, beta-lactamase ratio, 5 h; at 7.69 µM (top of the series) unless noted. The essentials:
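Jurkat cells with NFAT-driven β-lactamase reporter and co-expressed M1 receptor, stimulated with carbachol (final 1 uM, ~EC50), compound titration, 5 h at 37 °C. CCF4 loaded 1 h at RT; 460/530 nm ratio gave %activity and AC50.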

The target of experiment [13] is Glucocorticoid receptor (Homo sapiens) (UniProt P04150). In words: GR-GFP Redistribution (AID 450;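 active = compounds whose dose series gives a full or clear partial fitted curve of increased nuclear translocation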; note: potency is the fitted concentration of half-maximal effect). The note with it: U2OS GR-GFP nuclear translocation, laser cytometry, 2 h.
Experiment [14] can be described thus: qHTS Assay for Identification of Small Molecule Agonists for Hypoxia Response Element Signaling Pathway (AID 914; active = well fitted activation curve with a large enough effect in the signal ratio, with a control signal flat, not every such curve was filed as active; the % refers to the signal ratio; note: potency is the fitted concentration of half-maximal effect). The following applies: ME-180 (cervical carcinoma) HRE-bla reporter, beta-lactamase ratio, CoCl2, 17 h; activation: active compounds read high. The method in brief:
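HRE-bla ME-180 cells with beta-lactamase reporter under hypoxia response element, compounds with EC50 CoCl2 for 17 hours at 37 C. CCF4 substrate, 460nm/530nm emission ratio gave %Activity; AC50 from titration series.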

Each structure is given as a SMILES string. Values without a mark were called inactive. Records with an inconclusive call do not appear. The source made the active and inactive calls. Unless noted, calls come from the whole dose curve; as a rule, active = well fitted curve in either direction with a large enough effect (not every such curve was filed as active); inconclusive = small, poorly fitted or top-dose-only effect, or another doubt; inactive = flat fitted curve, though single readings scatter.

Chain of 3',5'-cyclic-AMP phosphodiesterase 4B (Homo sapiens) (Q07343 whole entry, looked up): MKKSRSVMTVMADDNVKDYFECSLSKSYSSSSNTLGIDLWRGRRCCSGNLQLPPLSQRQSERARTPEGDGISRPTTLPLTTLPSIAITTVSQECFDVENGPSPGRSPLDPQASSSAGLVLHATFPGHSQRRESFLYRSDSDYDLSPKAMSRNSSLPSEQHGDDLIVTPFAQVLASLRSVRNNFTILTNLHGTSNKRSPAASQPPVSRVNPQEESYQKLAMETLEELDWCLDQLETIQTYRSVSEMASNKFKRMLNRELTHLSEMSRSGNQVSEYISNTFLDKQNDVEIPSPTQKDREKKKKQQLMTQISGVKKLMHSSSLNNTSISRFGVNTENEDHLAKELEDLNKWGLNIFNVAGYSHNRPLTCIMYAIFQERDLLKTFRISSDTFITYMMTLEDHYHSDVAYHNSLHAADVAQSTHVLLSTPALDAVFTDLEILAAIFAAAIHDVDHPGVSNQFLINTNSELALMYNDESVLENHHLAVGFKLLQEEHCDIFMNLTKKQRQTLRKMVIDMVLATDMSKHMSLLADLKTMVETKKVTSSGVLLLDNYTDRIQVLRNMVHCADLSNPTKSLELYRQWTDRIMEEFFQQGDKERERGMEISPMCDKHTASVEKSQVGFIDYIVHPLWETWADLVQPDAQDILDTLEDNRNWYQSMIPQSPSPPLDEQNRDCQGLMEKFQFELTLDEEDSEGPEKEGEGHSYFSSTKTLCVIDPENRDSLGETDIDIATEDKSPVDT
Chain of Glucocorticoid receptor (Homo sapiens) (P04150 whole entry, looked up, the tested form may be a part): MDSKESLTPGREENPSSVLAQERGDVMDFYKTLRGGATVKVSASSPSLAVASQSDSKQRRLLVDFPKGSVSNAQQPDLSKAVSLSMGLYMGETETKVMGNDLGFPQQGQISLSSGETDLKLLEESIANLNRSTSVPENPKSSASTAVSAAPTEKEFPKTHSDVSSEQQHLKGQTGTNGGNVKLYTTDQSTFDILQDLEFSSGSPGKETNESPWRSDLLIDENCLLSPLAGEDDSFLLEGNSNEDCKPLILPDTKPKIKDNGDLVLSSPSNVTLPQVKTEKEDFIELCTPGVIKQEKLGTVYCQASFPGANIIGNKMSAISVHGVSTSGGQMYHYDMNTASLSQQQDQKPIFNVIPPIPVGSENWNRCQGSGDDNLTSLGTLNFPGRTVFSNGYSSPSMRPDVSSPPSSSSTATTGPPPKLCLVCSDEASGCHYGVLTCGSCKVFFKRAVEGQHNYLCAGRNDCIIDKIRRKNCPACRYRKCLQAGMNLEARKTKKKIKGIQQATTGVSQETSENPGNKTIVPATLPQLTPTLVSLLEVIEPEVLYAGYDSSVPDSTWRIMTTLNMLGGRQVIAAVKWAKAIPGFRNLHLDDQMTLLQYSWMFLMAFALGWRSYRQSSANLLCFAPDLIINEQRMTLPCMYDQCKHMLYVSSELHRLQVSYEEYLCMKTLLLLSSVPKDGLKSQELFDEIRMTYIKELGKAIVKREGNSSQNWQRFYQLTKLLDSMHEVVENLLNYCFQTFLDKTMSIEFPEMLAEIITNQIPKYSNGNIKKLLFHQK
Chain of Cytochrome P450 3A4 (Homo sapiens) (P08684 whole entry, looked up): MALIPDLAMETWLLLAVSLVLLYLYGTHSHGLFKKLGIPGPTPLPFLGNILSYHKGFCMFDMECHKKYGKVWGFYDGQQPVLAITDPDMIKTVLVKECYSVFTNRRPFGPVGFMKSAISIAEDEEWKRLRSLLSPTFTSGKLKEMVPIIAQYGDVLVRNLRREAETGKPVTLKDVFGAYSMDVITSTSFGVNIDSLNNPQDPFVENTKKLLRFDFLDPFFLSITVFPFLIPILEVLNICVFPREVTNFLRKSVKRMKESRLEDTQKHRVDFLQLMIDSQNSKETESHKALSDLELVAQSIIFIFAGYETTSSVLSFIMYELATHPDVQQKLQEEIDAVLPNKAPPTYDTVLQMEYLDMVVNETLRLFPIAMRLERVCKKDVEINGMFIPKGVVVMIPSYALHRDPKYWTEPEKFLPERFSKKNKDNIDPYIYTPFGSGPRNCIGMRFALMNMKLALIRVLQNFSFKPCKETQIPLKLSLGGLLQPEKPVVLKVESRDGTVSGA
Chain of Lysosomal acid glucosylceramidase (Homo sapiens) (P04062 whole entry, looked up): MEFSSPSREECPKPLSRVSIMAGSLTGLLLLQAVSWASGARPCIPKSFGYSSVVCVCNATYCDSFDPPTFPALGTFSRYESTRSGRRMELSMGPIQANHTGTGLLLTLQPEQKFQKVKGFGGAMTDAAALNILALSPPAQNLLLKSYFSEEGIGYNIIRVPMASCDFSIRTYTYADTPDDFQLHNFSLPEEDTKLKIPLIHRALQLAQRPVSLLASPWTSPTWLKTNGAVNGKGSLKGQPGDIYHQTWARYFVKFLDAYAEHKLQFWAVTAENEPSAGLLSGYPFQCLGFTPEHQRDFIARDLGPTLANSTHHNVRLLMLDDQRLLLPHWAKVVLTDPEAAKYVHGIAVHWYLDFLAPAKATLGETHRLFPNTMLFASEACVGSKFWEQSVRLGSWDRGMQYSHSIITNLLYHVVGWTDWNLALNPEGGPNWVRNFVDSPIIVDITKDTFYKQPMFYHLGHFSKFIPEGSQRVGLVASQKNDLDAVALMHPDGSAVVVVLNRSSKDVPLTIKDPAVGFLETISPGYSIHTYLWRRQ
Chain of Cytochrome P450 1A2 (Homo sapiens) (P05177 whole entry, looked up): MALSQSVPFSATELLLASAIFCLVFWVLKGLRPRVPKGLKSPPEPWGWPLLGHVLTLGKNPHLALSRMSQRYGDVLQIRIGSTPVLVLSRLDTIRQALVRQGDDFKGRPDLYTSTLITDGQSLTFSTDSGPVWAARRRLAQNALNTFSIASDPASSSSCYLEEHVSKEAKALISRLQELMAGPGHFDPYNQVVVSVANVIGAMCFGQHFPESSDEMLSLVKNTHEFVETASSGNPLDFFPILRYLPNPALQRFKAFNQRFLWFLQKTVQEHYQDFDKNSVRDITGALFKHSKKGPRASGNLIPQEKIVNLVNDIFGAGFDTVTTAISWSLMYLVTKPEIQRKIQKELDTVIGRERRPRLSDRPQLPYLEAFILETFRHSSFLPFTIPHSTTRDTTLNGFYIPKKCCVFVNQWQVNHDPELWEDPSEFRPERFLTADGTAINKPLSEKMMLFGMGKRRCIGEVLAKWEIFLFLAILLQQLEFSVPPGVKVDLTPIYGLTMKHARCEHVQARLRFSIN
Chain of Cytochrome P450 2D6 (Homo sapiens) (P10635 whole entry, looked up): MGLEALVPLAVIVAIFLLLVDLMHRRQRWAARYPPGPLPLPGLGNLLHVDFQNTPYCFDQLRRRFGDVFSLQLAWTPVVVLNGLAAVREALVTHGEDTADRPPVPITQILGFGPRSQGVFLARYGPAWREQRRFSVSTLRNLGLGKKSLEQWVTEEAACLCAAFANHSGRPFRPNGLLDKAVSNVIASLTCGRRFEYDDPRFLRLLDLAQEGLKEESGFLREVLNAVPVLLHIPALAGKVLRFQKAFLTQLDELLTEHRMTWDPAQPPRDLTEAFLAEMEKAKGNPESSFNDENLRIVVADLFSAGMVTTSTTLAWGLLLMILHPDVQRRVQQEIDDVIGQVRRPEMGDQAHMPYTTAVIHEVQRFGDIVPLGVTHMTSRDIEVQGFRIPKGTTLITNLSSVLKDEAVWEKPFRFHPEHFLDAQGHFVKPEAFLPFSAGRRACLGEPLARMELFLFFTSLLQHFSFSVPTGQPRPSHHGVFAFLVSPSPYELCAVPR

On to `O=C(Oc1ccccc1)N1CCC2(CCCN(c3ccc(-c4ccccc4)cc3)C2)CC1`, for which the Potency in experiment [1] was greater than 11.4 µM; in experiment [5] it was greater than 46 µM. Besides, in experiment [2], the activity change, negative = inhibition was 27%. Moreover, the Potency entry in [3], in [6], in [7] and in [8] was “inactive” each time. In experiment [4], the activity, negative = inhibition is 6.94%. The outcome in [9] was inactive.

Consider `O=C(c1ccco1)N1CCC2(CCCN(Cc3ccncc3)C2)CC1`, for which the Potency in [1] was greater than 11.4 µM; in experiment [3], 15.8 µM (active); in experiment [5], greater than 46 µM; in experiment [10], 5.01 µM (active); in experiment [11], 3.16 µM (active). The activity change, negative = inhibition in experiment [2] is -1.32%. The activity, negative = inhibition in experiment [4] was -14.4%. For the same compound, the Potency result in experiment [6] and in experiment [8] was “inactive” throughout. Moreover, the outcome in experiment [9] was inactive.

For `COCCn1c(=O)cnc2cnc(OCc3ccccc3)nc21`, the Potency was greater than 11.4 µM in experiment [1], greater than 9.22 µM in experiment [13] and greater than 46 µM in [5]. In addition, the activity change, negative = inhibition in [2] is -3.32%; in experiment [12], -3.92%. Also, the activity, negative = inhibition in experiment [4] was 3.06%. In addition, the Potency entry in experiment [6], in experiment [7] and in experiment [8] was “inactive” throughout. Further, in experiment [9], the outcome was inactive.

Consider `COc1cccc(Cn2c(=O)cnc3cnc(N4CCOCC4)nc32)c1`, for which the figures for the Potency in experiment [1], in experiment [13] and in experiment [5] were greater than 11.4 µM, greater than 9.22 µM and greater than 46 µM, respectively. Besides, the activity change, negative = inhibition in experiment [2] is -21.3%; in [12] it was -0.938%. In addition, in experiment [4], the activity, negative = inhibition is -11%. Moreover, the Potency result in experiment [6] is “inactive”. For the same compound, the result in experiment [9] was inactive.

With `COc1cccc(Cn2c(=O)c(-c3cccc(F)c3)nc3cncnc32)c1`, the Potency in experiment [1] is greater than 11.4 µM; in experiment [13], greater than 9.22 µM; in experiment [5] it was greater than 46 µM. Besides, the activity change, negative = inhibition in [2] is -9.03%; in experiment [12], -6.22%. Moreover, the activity, negative = inhibition in experiment [4] was -7.22%. The Potency result in experiment [6], in experiment [7] and in experiment [8] was “inactive” throughout. The result in experiment [9] was inactive.

Consider `COCCn1c(=O)c(-c2ccc(F)cc2)nc2cnc(Oc3cccc(Cl)c3)nc21`, for which the Potency in experiment [1] is greater than 11.4 µM; in experiment [13] it was greater than 9.22 µM; in [5], greater than 46 µM. Besides, the activity change, negative = inhibition in experiment [2] is 1.58%; in [12], -15.6%. For the same compound, the activity, negative = inhibition in experiment [4] was -8.51%. The Potency result in experiment [6] and in [7] was “inactive” each time. Moreover, in experiment [9], the outcome was inactive.

Regarding `COc1cccc(Cn2c(=O)c(-c3ccc(Cl)cc3)nc3cnc(N(C)C)nc32)c1`, the Potency in experiment [1] was greater than 11.4 µM; in experiment [13] it was greater than 9.22 µM; in experiment [5] it was greater than 46 µM; in [14], 0.316 µM (active). Besides, the figures for the activity change, negative = inhibition in experiment [2] and in experiment [12] were 122% [activator] (active) and 154% [activator] (active), respectively. The activity, negative = inhibition in [4] is 215% [activator] (active). The Potency result in [6] and in [7] was “inactive” in each case. Also, the outcome in experiment [9] was inactive.

These data come from PubChem BioAssay (NCATS).
